Reference: the supplement of paper PMC12645437, “Orthogonal IMiD-Degron Pairs Induce Selective Protein Degradation in Cells” (ACS Chemical Biology, 2025)
The full ranking holds about 8,300 sequences; the median of “log2 fold change of degron read counts, EGFP-low vs EGFP+ sorted cells (limma voom), compound-induced degradation” is about -1.1, and the highest 2% start at about 3.2. The entries come from a sample that favours the highest values as a whole.

T1: CRBN, Q96SW2
T1 chain: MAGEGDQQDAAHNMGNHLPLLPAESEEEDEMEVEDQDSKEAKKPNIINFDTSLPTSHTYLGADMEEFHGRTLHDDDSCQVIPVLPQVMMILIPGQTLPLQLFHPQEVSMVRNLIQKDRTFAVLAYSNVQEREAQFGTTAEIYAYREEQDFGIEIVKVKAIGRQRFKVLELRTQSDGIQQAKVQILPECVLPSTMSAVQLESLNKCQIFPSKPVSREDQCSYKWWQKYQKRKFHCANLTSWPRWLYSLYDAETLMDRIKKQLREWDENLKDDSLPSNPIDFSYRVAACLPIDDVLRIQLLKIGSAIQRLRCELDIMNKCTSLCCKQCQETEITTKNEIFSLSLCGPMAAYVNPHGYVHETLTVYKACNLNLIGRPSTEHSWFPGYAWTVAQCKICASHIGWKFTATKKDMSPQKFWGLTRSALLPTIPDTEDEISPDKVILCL


Molecular target: T1, CRBN, Q96SW2
Experiment: log2 fold change of degron read counts, EGFP-low vs EGFP+ sorted cells (limma voom), compound-induced degradation; higher = more compound-induced degradation of the degron-EGFP fusion; degrons are variants of IKZF1/3 zinc finger 2; compound dose not given here
Conditions: Jurkat, 18 h
[1] = compound: compound 19 (5-tert-butyl-thalidomide)
[2] = compound: compound 22 (5-morpholino-thalidomide)
[3] = compound: compound 33 (diphenyl IMiD analogue)
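Further: pooled lentiviral library of zinc finger degron-EGFP fusions in mCherry-positive Jurkat cells, FACS-sorted after compound exposure, with degron abundance counted by next-generation sequencing.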

Sequence | log2 fold change of degron read counts [1] | log2 fold change of degron read counts [2] | log2 fold change of degron read counts [3] | log2 fold change of degron read counts (compound: thalidomide)
FICPICGHQFTQKGNLLRHIKL [46F_47I_49P_50I_52G_53H_54Q_55F_67L_, Q9UKT9] | -2.44 | -2.12 | -1.5 | -1.12
FGCDVCGAMFTQKGNLLRHIKL [46F_47G_49D_50V_52G_53A_54M_55F_67L_, Q9UKT9] | 0.868 | -0.562 | -0.229 | -1.8
FTCPICGREFTQKGNLLRHIKL [46F_47T_49P_50I_52G_53R_54E_55F_67L_, Q9UKT9] | -1.73 | -0.622 | -0.517 | 0.583
FLCNQCGHMFTQKGNLLRHIKL [46F_47L_49N_50Q_52G_53H_54M_55F_67L_, Q9UKT9] | -2.55 | -2.97 | -3.4 | -2.9
FKCEQCGAQFTQKGNLLRHIKL [46F_47K_49E_50Q_52G_53A_54Q_55F_67L_, Q9UKT9] | -2.76 | -3.28 | -3.17 | -2.41
FSCPICGHEFTQKGNLLRHIKL [46F_47S_49P_50I_52G_53H_54E_55F_67L_, Q9UKT9] | -2.38 | -3.52 | -2.42 | -2.6
LICNQCGFPCTQKGNLLRHIKL [46L_47I_49N_50Q_52G_53F_54P_55C_67L_, Q9UKT9] | -2.14 | -2.53 | -2.15 | -1.65
FMCNICGAWFTQKGNLLRHIKL [46F_47M_49N_50I_52G_53A_54W_55F_67L_, Q9UKT9] | -1.88 | -2.01 | -0.0323 | -1.08
FCCEICGAEFTQKGNLLRHIKL [46F_47C_49E_50I_52G_53A_54E_55F_67L_, Q9UKT9] | 1.77 | 1.26 | 0.921 | 1.54
FNCEICGAEFTQKGNLLRHIKL [46F_47N_49E_50I_52G_53A_54E_55F_67L_, Q9UKT9] | 1.62 | -0.794 | -0.586 | -0.166
FRCEICGAEFTQKGNLLRHIKL [46F_47R_49E_50I_52G_53A_54E_55F_67L_, Q9UKT9] | -0.6 | -0.629 | 1.71 | 1.31
FQCEICGAEFTQKGNLLRHIKL [46F_47Q_49E_50I_52G_53A_54E_55F_67L_, Q9UKT9] | 1.15 | 1.54 | 1.73 | 3.53
FACEICGAEFTQKGNLLRHIKL [46F_47A_49E_50I_52G_53A_54E_55F_67L_, Q9UKT9] | 2.52 | 1.11 | -1.05 | -0.214
FYCEICGAEFTQKGNLLRHIKL [46F_47Y_49E_50I_52G_53A_54E_55F_67L_, Q9UKT9] | 3.55 | 3.26 | 2.06 | 0.377
FTCDVCGATFTQKGNLLRHIKL [46F_47T_49D_50V_52G_53A_54T_55F_67L_, Q9UKT9] | -1.33 | 0.301 | 0.357 | 0.358
FHCPICGRLFTQKGNLLRHIKL [46F_47H_49P_50I_52G_53R_54L_55F_67L_, Q9UKT9] | -0.285 | -0.232 | 0.531 | -0.155
FLCEICGAAFTQKGNLLRHIKL [46F_47L_49E_50I_52G_53A_54A_55F_67L_, Q9UKT9] | 2.02 | 0.295 | 1.47 | 1.59
FRCEICGAAFTQKGNLLRHIKL [46F_47R_49E_50I_52G_53A_54A_55F_67L_, Q9UKT9] | 2.72 | 2.37 | 2.62 | 2.49
FACEICGAAFTQKGNLLRHIKL [46F_47A_49E_50I_52G_53A_54A_55F_67L_, Q9UKT9] | 3.9 | 3.03 | 1.11 | 1.38
FMCEICGAAFTQKGNLLRHIKL [46F_47M_49E_50I_52G_53A_54A_55F_67L_, Q9UKT9] | 2.64 | 2.45 | 3.19 | 2.46
FWCEICGAAFTQKGNLLRHIKL [46F_47W_49E_50I_52G_53A_54A_55F_67L_, Q9UKT9] | 3.77 | 3.83 | 2.67 | 1.57
FDCEICGAAFTQKGNLLRHIKL [46F_47D_49E_50I_52G_53A_54A_55F_67L_, Q9UKT9] | 2.61 | 0.418 | 0.792 | 1.38
FECEICGAAFTQKGNLLRHIKL [46F_47E_49E_50I_52G_53A_54A_55F_67L_, Q9UKT9] | 2.86 | -0.833 | 2.05 | 2.53
FFCEICGAAFTQKGNLLRHIKL [46F_47F_49E_50I_52G_53A_54A_55F_67L_, Q9UKT9] | 3.55 | 3.64 | 2.55 | 1.87
FGCEICGAAFTQKGNLLRHIKL [46F_47G_49E_50I_52G_53A_54A_55F_67L_, Q9UKT9] | 3.04 | 2.59 | 2.15 | 1.39
FHCEICGAAFTQKGNLLRHIKL [46F_47H_49E_50I_52G_53A_54A_55F_67L_, Q9UKT9] | 3.24 | 3 | 1.87 | 0.773
FACPICGALFTQKGNLLRHIKL [46F_47A_49P_50I_52G_53A_54L_55F_67L_, Q9UKT9] | 1.68 | -0.526 | 0.427 | -0.353
FRCNICGAVFTQKGNLLRHIKL [46F_47R_49N_50I_52G_53A_54V_55F_67L_, Q9UKT9] | -1.72 | -0.828 | 0.967 | 0.628
